In PubChem BioAssay (Tox21):
Several values for one entry are separate records, joined by “and”; a condition that tells them apart may be missing. Identical values can stand only once. Results filed as inconclusive are left out. Some compounds were tested as several samples or in several runs, with calls that do not always agree. Activity calls are given as the source filed them. Unless noted, calls follow the shape of the dose curve; as a rule, active = well fitted curve in the direction sought with a large enough effect in the repeat runs; inconclusive = weak or mixed curves; inactive = no such curve, though single readings can be large; an effect the other way counts as inactive or inconclusive.

Key:
[1] = qHTS assay to identify small molecule antagonists of the glucocorticoid receptor (GR) signaling pathway - cell viability counter screen (AID 720693); also: % is scaled to controls: 0 for no effect and ±100 for the full control effect; nearly all actives have a fitted effect of over 55% in size
[2] = qHTS assay for identifying genotoxic compounds that show differential cytotoxicity against isogenic chicken DT40 cell lines with known DNA damage response pathways - wild type cell line (AID 743012); also: nearly all actives have a fitted effect of over 60% in size; also: potency is read from the fitted curve at half-maximal effect
Summary of the method: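 Quantitative HTS on parental DT40 cells: 40 h compound treatment at 37 C/5% CO2, with viability then determined by CellTiter-Glo luminescence. Values serve as the DNA repair-proficient reference for differential cytotoxicity.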

[3] = qHTS assay for identifying genotoxic compounds that show differential cytotoxicity against isogenic chicken DT40 cell lines with known DNA damage response pathways - Rev3 mutant cell line (AID 743014); also: nearly all actives have a fitted effect of over 55% in size; also: potency is read from the fitted curve at half-maximal effect
[4] = qHTS assay for identifying genotoxic compounds that show differential cytotoxicity against isogenic chicken DT40 cell lines with known DNA damage response pathways - Rad54/Ku70 mutant cell line (AID 743015); also: nearly all actives have a fitted effect of over 60% in size; also: potency is read from the fitted curve at half-maximal effect
[5] = qHTS assay to identify small molecule antagonists of the androgen receptor (AR) signaling pathway - cell viability counter screen (AID 743033; also: nearly all actives have a fitted effect of over 45% in size; also: potency is read from the fitted curve at half-maximal effect)
[6] = qHTS assay to identify small molecule antagonists of the androgen receptor (AR) signaling pathway using the MDA cell line - cell viability counter screen (AID 743041; also: % is scaled to controls: 0 for no effect and ±100 for the full control effect; nearly all actives have a fitted effect of over 45% in size)
Summary of the method: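 Cells were plated at 3,000 per well and left 5 h. Compounds in DMSO were then pinned in, followed by R1881. After 16 h at 37C, CellTiter-Fluor fluorescence gave viability.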

[7] = qHTS assay to identify small molecule antagonists of the thyroid receptor (TR) signaling pathway - cell viability counter screen (AID 743064); also: nearly all actives have a fitted effect of over 50% in size; also: potency is read from the fitted curve at half-maximal effect
Summary of the method: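 GH3.TRE-Luc rat pituitary cells dosed after 4 hr plating, co-stimulated with T3 at 1 nM final, incubated 23.5 h at 37 C. Viability measured in the same wells by CellTiter-Fluor fluorescence after 30 min further at 37 C.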

[8] = qHTS assay to identify small molecule antagonists of the thyroid receptor (TR) signaling pathway (AID 743065); also: nearly all actives have a fitted effect of over 55% in size; also: potency is read from the fitted curve at half-maximal effect
Summary of the method: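 Antagonism measured as loss of luciferase signal in GH3 cells stably carrying a TRE-luciferase reporter, co-treated with compound and T3 (1 nM final) for 23.5 h at 37 C. Viability was read in the same well by CellTiter-Fluor.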

[9] = test system: thyroid hormone receptor (rat, GH3 cells); test: qHTS assay to identify small molecule agonists of the thyroid receptor (TR) signaling pathway (AID 743066; calls by dose curve; also: % is scaled to controls: 0 for no effect and ±100 for the full control effect)
[10] = qHTS assay to identify small molecule antagonists of the estrogen receptor alpha (ER-alpha) signaling pathway - cell viability counter screen (AID 743074; calls by dose curve;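 also: HEK293 cells carrying ER-alpha-UAS-bla reporter stimulated with 17beta-estradiol; % is scaled to controls: 0 for no effect and ±100 for the full control effect; nearly all actives have a fitted effect of over 45% in size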)
[11] = qHTS assay to identify small molecule antagonists of the estrogen receptor alpha (ER-alpha) signaling pathway using the BG1 cell line - cell viability counter screen (AID 743081);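 also: compound given together with 17beta-estradiol as the ER stimulus; % is scaled to controls: 0 for no effect and ±100 for the full control effect; nearly all actives have a fitted effect of over 45% in size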
[12] = target: Androgen receptor (Homo sapiens) (UniProt P10275); test: qHTS assay to identify small molecule antagonists of the androgen receptor (AR) signaling pathway (AID 743035; active = well fitted inhibition curve with a large enough effect in the signal ratio in the repeat runs, not every such curve was filed as active; the % refers to the signal ratio; also: potency is read from the fitted curve at half-maximal effect)
Chain of Androgen receptor (Homo sapiens) (P10275 whole entry, looked up): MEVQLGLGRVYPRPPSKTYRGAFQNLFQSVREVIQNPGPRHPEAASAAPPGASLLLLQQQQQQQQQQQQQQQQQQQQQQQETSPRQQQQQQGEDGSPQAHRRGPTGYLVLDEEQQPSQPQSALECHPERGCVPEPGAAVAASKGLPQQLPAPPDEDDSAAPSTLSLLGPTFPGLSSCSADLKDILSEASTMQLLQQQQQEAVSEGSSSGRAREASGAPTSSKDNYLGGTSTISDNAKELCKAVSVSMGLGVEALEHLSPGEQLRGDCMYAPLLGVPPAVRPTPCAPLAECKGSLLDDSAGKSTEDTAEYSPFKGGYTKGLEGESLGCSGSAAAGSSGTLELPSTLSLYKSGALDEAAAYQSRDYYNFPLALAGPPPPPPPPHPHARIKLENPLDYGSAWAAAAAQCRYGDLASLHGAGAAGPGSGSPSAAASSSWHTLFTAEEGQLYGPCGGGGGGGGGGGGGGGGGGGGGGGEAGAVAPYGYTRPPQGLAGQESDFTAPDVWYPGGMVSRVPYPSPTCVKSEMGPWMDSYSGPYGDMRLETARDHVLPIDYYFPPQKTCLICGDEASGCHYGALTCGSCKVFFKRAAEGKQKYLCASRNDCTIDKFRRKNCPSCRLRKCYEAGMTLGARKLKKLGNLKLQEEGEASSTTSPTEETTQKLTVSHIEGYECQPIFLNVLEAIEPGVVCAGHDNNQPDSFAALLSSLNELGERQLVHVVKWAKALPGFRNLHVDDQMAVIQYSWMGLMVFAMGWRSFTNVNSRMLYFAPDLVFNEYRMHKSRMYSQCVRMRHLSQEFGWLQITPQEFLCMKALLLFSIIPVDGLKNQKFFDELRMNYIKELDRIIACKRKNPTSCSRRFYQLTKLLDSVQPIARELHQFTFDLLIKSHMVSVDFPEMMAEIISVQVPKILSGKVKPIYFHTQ
Summary of the method: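 Cell line: GeneBLAzer AR-UAS-bla GripTite (HEK293). Stimulus: R1881 added after compound. Exposure: 16 h, 37C, 5% CO2. Readout: LiveBLAzer B/G FRET fluorescence after 2 h at room temperature.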

[13] = target: Androgen receptor (Homo sapiens) (UniProt P10275); test: qHTS assay to identify small molecule agonists of the androgen receptor (AR) signaling pathway (AID 743036; active = well fitted activation curve with a large enough effect in the signal ratio in the repeat runs, with a control signal flat, not every such curve was filed as active; the % refers to the signal ratio; also: % is scaled to controls: 0 for no effect and ±100 for the full control effect)
Summary of the method: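 AR-UAS-bla HEK293 cells, plated 4 h before dosing, were treated with compound for 16 h at 37C. beta-Lactamase reporter read after 2 h with LiveBLAzer B/G FRET substrate at room temperature.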

[14] = target: Androgen receptor (Homo sapiens) (UniProt P10275); test: qHTS assay to identify small molecule agonists of the androgen receptor (AR) signaling pathway using the MDA cell line (AID 743040; also: % is scaled to controls: 0 for no effect and ±100 for the full control effect; nearly all actives have a fitted effect of over 20% in size); conditions: MDA-kb2 AR-luc cells, MMTV luciferase, 16 h, stronger effect = higher value
Summary of the method: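 Cells plated, 5 h at 37C/0% CO2; compound or DMSO pinned; 16 h at 37C; ONE-Glo added; luminescence measured after 30 min at room temperature. Reporter line: MDA-kb2 with MMTV-luciferase responsive to AR and GR.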

[15] = target: Androgen receptor (Homo sapiens) (UniProt P10275); test: qHTS assay to identify small molecule antagonists of the androgen receptor (AR) signaling pathway using the MDA cell line (AID 743042; also: potency is read from the fitted curve at half-maximal effect; nearly all actives have a fitted effect of over 55% in size)
Summary of the method: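 Antagonist mode: compounds plus R1881 agonist added to MDA-kb2 AR-luc cells, incubated 16 h at 37C. Luciferase reporter luminescence quantified, with multiplexed CellTiter-Fluor readout for cell viability.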

[16] = target: Estrogen receptor (Homo sapiens) (UniProt P03372); test: qHTS assay to identify small molecule agonists of the estrogen receptor alpha (ER-alpha) signaling pathway (AID 743075; calls by dose curve;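 also: HEK293 GripTite cells with ER-alpha and UAS-driven beta-lactamase reporter; % is scaled to controls: 0 for no effect and ±100 for the full control effect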)
Chain of Estrogen receptor (Homo sapiens) (P03372 whole entry, looked up): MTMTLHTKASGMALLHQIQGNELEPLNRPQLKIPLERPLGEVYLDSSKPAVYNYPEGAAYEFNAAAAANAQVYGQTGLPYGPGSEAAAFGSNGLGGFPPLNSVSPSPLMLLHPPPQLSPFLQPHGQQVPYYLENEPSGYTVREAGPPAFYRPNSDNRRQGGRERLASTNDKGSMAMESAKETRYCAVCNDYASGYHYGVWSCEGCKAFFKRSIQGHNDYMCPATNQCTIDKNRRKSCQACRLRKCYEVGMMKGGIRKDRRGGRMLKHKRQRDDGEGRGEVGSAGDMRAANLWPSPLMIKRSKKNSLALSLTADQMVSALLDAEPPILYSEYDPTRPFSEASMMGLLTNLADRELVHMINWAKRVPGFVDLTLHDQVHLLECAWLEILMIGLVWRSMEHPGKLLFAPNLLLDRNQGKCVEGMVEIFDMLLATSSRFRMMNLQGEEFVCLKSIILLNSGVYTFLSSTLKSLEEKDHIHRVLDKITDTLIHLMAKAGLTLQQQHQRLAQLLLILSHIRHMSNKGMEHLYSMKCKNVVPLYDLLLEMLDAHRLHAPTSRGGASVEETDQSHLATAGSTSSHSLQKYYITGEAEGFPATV

[17] = qHTS assay to identify small molecule antagonists of the estrogen receptor alpha (ER-alpha) signaling pathway using the BG1 cell line (AID 743080; calls by dose curve;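 also: BG1 cells stimulated with 17beta-estradiol alongside compound; nearly all actives have a fitted effect of over 25% in size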; also: potency is read from the fitted curve at half-maximal effect)
Summary of the method: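 Endogenous full-length ER-alpha in BG1-Luc-4E2 cells drives a stably integrated 4×ERE luciferase gene; compounds were tested against 17beta-estradiol over 21.5 h, with luminescence and multiplexed viability fluorescence recorded.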

[18] = target: Aromatase (Homo sapiens) (UniProt P11511); test: qHTS assay to identify aromatase inhibitors (AID 743083); also: nearly all actives have a fitted effect of over 55% in size; also: potency is read from the fitted curve at half-maximal effect
Chain of Aromatase (Homo sapiens) (P11511 whole entry, looked up): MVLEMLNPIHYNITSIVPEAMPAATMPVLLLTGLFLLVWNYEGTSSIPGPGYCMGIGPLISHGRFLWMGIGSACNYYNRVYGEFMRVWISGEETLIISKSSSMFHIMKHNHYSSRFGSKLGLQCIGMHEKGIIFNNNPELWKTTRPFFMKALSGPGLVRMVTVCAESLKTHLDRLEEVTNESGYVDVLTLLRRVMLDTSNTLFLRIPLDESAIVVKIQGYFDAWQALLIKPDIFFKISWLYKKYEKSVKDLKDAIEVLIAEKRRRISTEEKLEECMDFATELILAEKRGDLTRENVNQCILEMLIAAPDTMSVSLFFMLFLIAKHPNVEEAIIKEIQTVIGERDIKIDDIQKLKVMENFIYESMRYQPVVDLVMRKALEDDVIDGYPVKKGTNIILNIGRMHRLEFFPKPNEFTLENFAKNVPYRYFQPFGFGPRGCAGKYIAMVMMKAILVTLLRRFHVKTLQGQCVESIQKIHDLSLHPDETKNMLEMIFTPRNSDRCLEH

[19] = target: Estrogen receptor (Homo sapiens) (UniProt P03372); test: qHTS assay to identify small molecule antagonists of the estrogen receptor alpha (ER-alpha) signaling pathway (AID 743069; active = well fitted curve in the direction sought with a large enough effect in the signal ratio in the repeat runs, not every such curve was filed as active; the % refers to the signal ratio; also: % is scaled to controls: 0 for no effect and ±100 for the full control effect)
Summary of the method: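 ER-alpha-UAS-bla GripTite HEK293 line; 2% charcoal-stripped FBS overnight; plated, 4 hr 37C/5% CO2; cpd in DMSO + 17beta-estradiol, 18 hr 37C; LiveBLAzer B/G FRET substrate 2 hr RT; fluorescence intensity.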

[20] = target: Estrogen receptor (Homo sapiens) (UniProt P03372); test: qHTS assay to identify small molecule agonists of the estrogen receptor alpha (ER-alpha) signaling pathway using the BG1 cell line (AID 743079); conditions: BG1Luc4E2 cells, ERE-luciferase agonist, 22 h; activation: at 70.3 µM (top of the series) unless noted; also: nearly all actives have a fitted effect of over 20% in size; also: potency is read from the fitted curve at half-maximal effect

ClCC(Cl)CCl
inactive: Potency [1] | Potency [2] | Potency [3] | Potency [4] | Potency [5] | Potency [6] | Potency [7] | Potency [8] | Potency [9] | Potency [10] | Potency [11]

N#Cc1nn(-c2c(Cl)cc(C(F)(F)F)cc2Cl)c(N)c1S(=O)C(F)(F)F (stereo not drawn)
inactive: Potency [1] | Potency [13] | activity change ([14]; at 70.3 µM (top of the series)) -9.74% | activity change ([14]; at 95 µM (top of the series)) -12% | Potency [9] | Potency [10] | Potency [16] | Potency [11]
active: Potency [2] 8.41 µM and 2.75 µM | Potency [3] 10.6 µM and 3.88 µM | Potency [4] 9.44 µM and 1.94 µM | Potency [5] 15.6 µM | Potency [12] 23.9 µM | Potency [15] 17.3 µM | Potency [7] 29.8 µM and 61.5 µM | Potency [8] 26.6 µM and 19.4 µM | Potency [17] 7.5 µM and 24.5 µM | Potency [18] 33.5 µM and 19.4 µM

C=C(C)C#N
inactive: Potency [1] | Potency [2] | Potency [3] | Potency [4] | Potency [5] | Potency [6] | Potency [7] | Potency [8] | Potency [9] | Potency [19] | Potency [10] | Potency [16] | Potency [20] | Potency [17] | Potency [11] | Potency [18]

COc1ccc(C=O)cc1OC
inactive: Potency [1] | Potency [2] | Potency [3] | Potency [4] | Potency [5] | Potency [6] | Potency [7] | Potency [8] | Potency [9] | Potency [10] | Potency [16] | Potency [17] | Potency [11] | Potency [18]
inactive and 6.86 µM (active): Potency [20]

COP(=S)(OC)SCn1nnc2ccccc2c1=O
active: Potency [2] 43.3 µM | Potency [3] 60 µM and 61.1 µM | Potency [4] 60 µM and 61.1 µM | Potency [18] 54.5 µM
inactive: Potency [1] | Potency [5] | Potency [12] | Potency [13] | activity change ([14]; at 70.3 µM (top of the series)) -2.47% and -4.42% | Potency [6] | Potency [7] | Potency [9] | Potency [19] | Potency [10] | Potency [16] | Potency [20] | Potency [17] | Potency [11]

Cc1ccc([N+](=O)[O-])cc1
inactive: Potency [1] | Potency [2] | Potency [3] | Potency [4] | Potency [5] | Potency [6] | Potency [7] | Potency [8] | Potency [9] | Potency [19] | Potency [16] | Potency [20] | Potency [17] | Potency [11] | Potency [18]
